Data: the supplement of paper PMC5499739
The full ranking holds about 16,000 sequences; the median of “Z-score” is about -0.37, and the highest 2% start at about 3.1. Only a selection was taken, and the highest values are over-represented in it overall.

System: RBM10 RRM1-ZnF-RRM2 (GST-tagged construct)
Assay: RNAcompete 7-mer binding Z-score; higher = stronger binding preference
Outline: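 In 1 ml Hepes pH 7.8 buffer with KCl, NaCl, glycerol, DTT, BSA and glutathione Sepharose beads, GST-tagged RBM10 constructs (20 pmol) were incubated for 30 min at 4°C with 1.5 nmol of a designed pool of 241 399 RNAs up to 41 nt. Four 2-min washes at 4°C followed, and bound RNA was detected by microarray hybridisation. Heptamer motif enrichment was expressed as a one-sided Z-score across probes containing each motif.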

In order of rising “RNAcompete 7-mer binding Z-score” value:
1. CAUUUGC  -1.04
2. ACUUUCU  -0.959
3. CUGCUCU  -0.923
4. CUUAAUC  -0.905
5. CCUUUCC  -0.887
6. AUCACCU  -0.876
7. CUUUACG  -0.81
8. UCCAGCC  -0.799
9. UCCCGUU  -0.799
10. ACCCAGC  -0.785
11. UACACCC  -0.77
12. CGUUCUC  -0.763
13. AUCCCUC  -0.759
14. CUUUAUA  -0.752
15. UUGUCAA  -0.741
16. UUCAUUU  -0.737
17. GCCUACC  -0.726
18. GACUCCA  -0.704
19. UGAAAUU  -0.686
20. GCAUUUA  -0.661
21. AUAAUCU  -0.65
22. AAUUCAC  -0.643
23. GCCAUGU  -0.632
24. CGCUAAU  -0.628
25. UGUAGCC  -0.624
26. UUUGCAA  -0.602
27. UCUAAUG  -0.577
28. CUAACGA  -0.566
29. UCCCCCU  -0.566
30. ACAGAUC  -0.508
31. AGAAGCU  -0.508
32. AAAAAAA  -0.49
33. CUAGUGC  -0.486
34. UCGAGUU  -0.482
35. AGUCCAA  -0.464
36. ACUGCCC  -0.439
37. AAAAAUU  -0.435
38. CACGUGC  -0.428
39. AUUAUCG  -0.402
40. CCCCCCA  -0.38
41. CUUUAGG  -0.369
42. AGACCGG  -0.366
43. AUAUAAU  -0.366
44. CAAUGCA  -0.362
45. AAGUUUU  -0.329
46. UUCGUCG  -0.3
47. UAUUGCG  -0.278
48. ACUAGGC  -0.235
49. CGAAUAA  -0.224
50. CAAAUAG  -0.144
51. AUUCGAG  -0.114
52. AUGCGCG  -0.0889
53. GAGACCG  -0.0452
54. CGCACGG  -0.0124
55. AACCGUG  -0.00148
56. UCGAAAG  -0.00148
57. AUAUUAG  0.0313
58. GGCAACU  0.0532
59. AUAGACA  0.0532
60. UCGGAAC  0.0532
61. AAGAUGU  0.13
62. GAAAUCG  0.195
63. GCGGCUA  0.21
64. UGUAGAU  0.235
65. CGACGUG  0.25
66. AUCGAGA  0.352
67. AACAAAG  0.355
68. UAGGCUA  0.392
69. GCGGUAU  0.574
70. UGAAGCG  0.581
71. AAGCAGA  0.672
72. CGGUUAG  0.691
73. AUGGCGU  0.705
74. GGUCAGC  0.716
75. GAUAUAG  0.734
76. CGCGAGG  0.833
77. GACGGCG  0.836
78. GGCAUGA  0.876
79. CGGUUGA  0.876
80. GAUUGGC  0.927
81. AGAAGAA  1
82. GGUUAGC  1.03
83. CCAAGGG  1.05
84. GGCGGCA  1.12
85. CUUGGGG  1.13
86. GGGCUGC  1.14
87. CGCGGGA  1.16
88. AGAAGGC  1.17
89. UGAAGGC  1.21
90. GAAGGUC  1.25
91. GUUAGGC  1.25
92. UGGUUGA  1.31
93. CGAAGGU  1.34
94. CUGGGAA  1.36
95. UAAGGUA  1.39
96. CUGGGAG  1.4
97. ACGGGUC  1.42
98. AAAGGUC  1.46
99. AGCGGGC  1.57
100. CUAGGGA  1.6
101. GGUUAGU  1.6
102. AGAAGAG  1.61
103. CGAAGGA  1.62
104. CUGUGGG  1.63
105. UGCGGGA  1.7
106. CCGGGGU  1.71
107. UGGUAAG  1.73
108. AGCAGGU  1.74
109. CUGGGGU  1.79
110. GGUGAAA  1.83
111. GGCGAGC  1.87
112. AACGGAA  1.91
113. CGGUUGG  1.91
114. UUGGGAA  1.92
115. ACAAGGA  1.94
116. UGGUUAG  1.94
117. GGUUGGU  1.94
118. GGCGGGC  1.97
119. GGUUGGC  2.03
120. UAAGGUG  2.07
121. CAAGGUG  2.13
122. UUUGGGG  2.13
123. UGAAGGU  2.14
124. GCAAGGU  2.17
125. GUAGGUA  2.25
126. ACGGGUU  2.32
127. CGCGGGG  2.32
128. ACGGGGC  2.37
129. AUAGGUG  2.41
130. UUGGGAG  2.51
131. GGCGGGU  2.57
132. AUGGGGC  2.6
133. AAUUGGG  2.6
134. GCAAGGA  2.65
135. GAAGGCG  2.66
136. CGAAGGG  2.68
137. AGGUUGG  2.71
138. AUUGGGU  2.74
139. GCGGGUG  2.75
140. ACGGGGA  2.84
141. UGAAGGA  2.95
142. GAAGGUU  2.96
143. AUUGGGA  2.99
144. AGCGGGU  3.01
145. GGAAGGC  3.04
146. CGGGGGU  3.06
147. AAAGGUU  3.09
148. AUUGGGG  3.16
149. ACGGGGG  3.19
150. GGCGAGG  3.22
151. GGCGGGA  3.23
152. ACGGGUG  3.24
153. AGCGGGA  3.24
154. GUAGGUG  3.25
155. GCAAGGG  3.28
156. AAAGGUG  3.5
157. ACAAGGG  3.52
158. AAAGGUA  3.53
159. GGGUUGA  3.53
160. UGAAGGG  3.56
161. AUGGGAG  3.64
162. GGCGGGG  3.64
163. GAUUGGG  3.64
164. AGAAGGU  3.67
165. GUUGGGG  3.69
166. ACGGGGU  3.8
167. AUGGGGG  3.84
168. AUGGGGU  3.91
169. GGAAGGU  3.94
170. AGCGGGG  3.96
171. GAAGGUA  4.04
172. GGGUUAG  4.04
173. GGGUUGG  4.05
174. AGAAGGG  4.09
175. GGUUAGG  4.22
176. AUGGGGA  4.23
177. AGAAGGA  4.29
178. AUGGGAA  4.29
179. GAAGGUG  4.37
180. GGUUGGG  4.42
181. GGAAGGA  4.61
